Our source for the cytotoxicity values is PubChem BioAssay AID620 (Sanford-Burnham Center for Chemical Genomics, 2007).

The campaign covered roughly 87,000 compounds. About 360 (0.41%) were called active. The full list was thinned out, with actives kept by preference. Values without a mark were called inactive. Rule as the data show it: active = cytotoxicity above about 50%; inactive = the rest.

This experiment is described as follows: HT1080 cell viability loss – fluorescence readout (AID 620).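 Also: cells exposed to compound overnight then 4 h with Alamar Blue; 0% = vehicle DMSO and 100% = killing control.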 The conditions noted are these: at 10 µM, hits give high values.
Regarding `CCCCOc1ccc(CSc2nncn2N)cc1`, the cytotoxicity was 0.8%.
The result for `CCC(Oc1ccccc1)C(=O)Nc1nnc(C)s1` (stereo not drawn) reads -5.1%.
As for `CC12CCC(C(=O)N3CCN(Cc4ccccc4)CC3)(OC1=O)C2(C)C` (stereo not drawn), the figure is 0.4%; as for `Cc1c(C(=O)OCC(C)C)[nH]c2c1C(=O)CC(c1cccs1)C2` (stereo not drawn), 66% (active).
As for `COC(=O)c1ccc(NC(=O)CSc2nc3cccnc3n2C)cc1`, the cytotoxicity is -2.4%.
The result for `CCCCCCCC(=O)OCC(O)CO` (stereo not drawn) reads -0.9%.
As for `Nc1ccc(C(=O)n2c3ccccc3c3ccccc32)cc1`, the figure is 52.6% (active).
As for `COC(=O)c1cc2ccsc2n1Cc1cc(=O)n2ccccc2n1`, the figure is 60.2% (active); as for `CC(C)c1cc(Nc2cccc(O)c2)cc(C(C)C)c1O`, 2%.
As to `O=S(=O)(Nc1cccc2c1ccc1cccn12)c1cccs1`, the cytotoxicity is -4.6%.
As for `O=C(O)CCc1ccc(-c2cccs2)n1CCC(=O)O`, the figure is -6.8%.
As to `COc1cccc(C2CC(=O)Nc3cc4c(cc32)OCCO4)c1OC(C)C` (stereo not drawn), the cytotoxicity is 0.6%.
As for `Cc1cc(C)n(-c2nc3ccccc3nc2N2CCOCC2)n1`, the figure is -0.9%; as for `O=C(c1ccc2c3c(cccc13)CC2)N1CCOCC1`, -18.7%.
The result for `COc1ccc(S(=O)(=O)CCC(=O)NCCc2ccc(C)cc2)cc1` reads -7.2%.
Consider `O=C(CCc1ccccc1)Nc1ccc(Cl)cn1`, for which the cytotoxicity is 52.1% (active).
As for `CCOc1ccc(CSC2=NCCN2)cc1Cl`, the figure is 12.8%; as for `COc1ccc(NS(=O)(=O)Cc2ccccc2Cl)cn1`, 14.8%.
The result for `CCCCCCCCCn1c2c(c(=N)c3c1CCC3)CCC2` reads 51.6% (active); that for `COc1ccc(C2=NOC(C(=O)NCc3ccco3)C2)cc1OC` (stereo not drawn), 46.5%; that for `O=C(Nc1ccc(N2CCOCC2)cc1)c1cc2ccccc2o1`, 1.6%.
As for `CC1CCN(S(=O)(=O)c2ccc3c(c2)C(=NO)c2cc(S(=O)(=O)N4CCC(C)CC4)ccc2-3)CC1`, the figure is 4.2%; as for `Cc1cc(C)c2nc(SCC(=O)Nc3ccccc3N3CCOCC3)c(C#N)cc2c1`, 4.9%; as for `CCC(C)OC(=O)c1[nH]c2c(c1C)C(=O)CC(c1ccc(N(C)C)cc1)C2` (stereo not drawn), -1.9%.
In the case of `CN(C)CCCN1c2ccccc2Sc2ccc(C(F)(F)F)cc21`, the cytotoxicity is 54% (active).
The result for `CC(=O)c1ccc(NC(=O)c2ccn[nH]2)cc1` reads -0.3%; that for `Cc1cc(=O)[nH]c(N2CCc3ccccc3C2)n1`, 1.4%.
The result for `COc1ccc(CCNS(=O)(=O)c2ccc3c(c2)oc(=O)n3C)cc1OC` reads 3.2%; that for `COc1ccc(C(=O)C(CN2CCOCC2)c2ccccc2)cc1` (stereo not drawn), 27%.
The result for `CCc1cc2c(=O)n(Cc3ccco3)c(SCC(=O)N3CCCc4ccccc43)nc2s1` reads -1.5%; that for `O=C1NCCCC1C(=O)N1CCN(C(=O)C2CCCNC2=O)CC1` (stereo not drawn), -7.4%; that for `CCCCS(=O)(=O)/C=C\C1C2C=CC(C2)C1S(=O)(=O)CCCC` (stereo not drawn), -14.4%.
As for `O=S(=O)(c1ccc(Oc2ccc(S(=O)(=O)N3CCOCC3)cc2)cc1)N1CCOCC1`, the cytotoxicity is -8.2%.
The result for `CCn1c(=O)n(CC)c2cc(S(=O)(=O)N3CCc4ccccc43)ccc21` reads 71.3% (active); that for `Cc1ccc2c(c1)c1c3n2CCCNC3CCC1` (stereo not drawn), -1.3%.
As for `Cc1cc(C)c2nc(SCC(=O)N3CC(=O)Nc4ccccc43)c(C#N)cc2c1`, the figure is 70.8% (active); as for `O=C(NC(Cc1ccc2c(c1)OCO2)C(=O)N1CCCC1C(=O)O)c1ccccc1` (stereo not drawn), 3.5%.
For the molecule `COC(=O)c1ccc(Cl)c(NS(=O)(=O)c2ccc3c(c2)OCCO3)c1`, the cytotoxicity was 35.5%.
In the case of `CCOC(=O)c1[nH]c(C)c(C(=O)OCC(=O)N2CCc3ccccc32)c1C`, the cytotoxicity is 6.7%.
As for `Cc1cc(C)n(Cc2ccccc2F)c(=O)c1C#N`, the figure is 4.8%.
The result for `CC(C)COc1ccc(CNC(=S)N/N=C/c2ccc([N+](=O)[O-])cc2)cc1` reads -12.7%; that for `Cc1ccc2c(c1)c(=O)c1c3n2CCN(C(=O)CCl)C3CC1` (stereo not drawn), 102% (active).
As for `Cc1cc(NC(=O)COC(=O)c2cccc(S(=O)(=O)N3CCOCC3)c2)no1`, the figure is 8.4%; as for `COc1ccc(N/N=C(\C=N\O)C(=O)c2ccc(OC)cc2)cc1`, 59% (active); as for `COc1cccc(C2c3c(-c4cc(Cl)c(C)cc4O)n[nH]c3C(=O)N2Cc2cccnc2)c1` (stereo not drawn), -4.8%.
On to `FC(F)(F)c1ccc(N2CCN(c3ncnc4c3nnn4Cc3ccccc3Cl)CC2)cc1`, for which the cytotoxicity was -17.6%.
As for `CCOC(=O)N1CCN(C(=O)c2ccccc2-c2ccccc2)CC1`, the figure is 58.5% (active); as for `COc1ccccc1NC(=O)c1oc2ccccc2c1NC(=O)c1cc(OC)c(OC)c(OC)c1`, 50% (active); as for `Cn1c(=N)n(CC(=O)O)c2ccccc21`, 0.2%.
The result for `COc1ccccc1-n1cnc2cc(NCc3ccccn3)ccc21` reads -10%; that for `N#CC1=C(N)Oc2cc(N)ccc2C1c1ccc(F)cc1` (stereo not drawn), -0.8%; that for `COC(=O)[C@@H]1C[C@@H]2CC[C@@H](O)C[C@@H]2N1Cc1ccc(Cl)cc1`, 4.3%.
The result for `COc1ccccc1NC(=O)c1ccc(NS(C)(=O)=O)cc1` reads -6.8%.
On to `CCN(CC)C(=O)CN(C#N)c1nc(NC(C)C)nc(NC(C)C)n1`, for which the cytotoxicity is -2%.
As for `COc1ccc2c(c1)Sc1ccccc1N2CCN(C)C`, the cytotoxicity is 58.8% (active).
Take `O=C(CSCc1ccccc1)Nc1ccc(Cl)cn1`: the cytotoxicity was 20.2%.
As for `O=C(NC1CCN(C(=O)N2c3ccccc3Sc3ccccc32)CC1)c1ccco1`, the figure is 3.2%.
The result for `CCn1c(CSc2nc3ccccc3n2C)nc2ccccc21` reads 27.6%; that for `Cc1nnc(SCCn2c(N3CCN(C)CC3)nc3c2c(=O)n(C)c(=O)n3C)s1`, -3.5%.
As for `CCOc1ccc(-c2cc(C(=O)N3CCN(C)CC3)c3ccccc3n2)cc1`, the figure is 3.8%; as for `CCOC(=O)C1CCN(C(=O)CCCN2C(=O)c3ccccc3C2=O)CC1`, 5%; as for `CCSc1nnc(NC(=O)c2ccccn2)s1`, -11%.
`O=S(=O)(c1ccc(Cl)cc1)N1c2ccccc2Oc2nc3ccccc3nc21`: the cytotoxicity was 3.8%.
